Source: PubChem BioAssay (National Center for Advancing Translational Sciences (NCATS))
This excerpt belongs to a sample that is enriched for hits.
CHX counter = counter-screen hit for Shiga toxin inhibitors, cycloheximide; cell reporter, cycloheximide protein synthesis inhibition counterscreen; max response, %; hit rate 12% among 300,000; AID 2314; in the data active = max response mostly above about 13%, no sharp cut-off; inactive = mostly below about 14%; also: read at 38.3 µM for the half of the compounds with a filed dose; 0% is about no effect
VACV Venus inh = inhibitors of vaccinia virus (Venus reporter); Potency, µM (series often up to 36.5 µM), for the others: at the top dose activity change, negative = inhibition, usual class: inhibitors; Vaccinia virus Venus reporter expression, fluorescence; hit rate 0.46% among 330,000; calls by dose curve; tested in A549 cells; also: potency is read from the fitted curve at half-maximal effect; % is scaled to controls: 0 for no effect and ±100 for the full control effect; nearly all actives have a fitted effect of over 30% in size
LASV entry inh = Lassa virus entry inhibition. Lassa virus pseudotype entry inhibition, cell reporter. Potency, µM (doses to about 37.9 µM), for inactives: top-dose activity change, negative = inhibition, hits mostly inhibitors. hit rate 1.2% among 300,000. AID 540256; calls by dose curve; tested in HEK293 cells; also: potency is read from the fitted curve at half-maximal effect; % is scaled to controls: 0 for no effect and ±100 for the full control effect; nearly all actives have a fitted effect of over 50% in size
Vaccinia mCherry = inhibitors of vaccinia virus infection (mCherry reporter signal); Vaccinia virus mCherry reporter infection, fluorescence; Potency, µM (series often up to 36.5 µM), without a hit: at the highest dose activity change, negative = inhibition, actives largely listed as inhibitors; hit rate 0.63% among 310,000; calls by dose curve; tested in A549 cells; also: potency is read from the fitted curve at half-maximal effect; % is scaled to controls: 0 for no effect and ±100 for the full control effect; nearly all actives have a fitted effect of over 35% in size
Marburg entry inh = inhibitors of Marburg virus binding or cell entry; Marburg virus pseudotyped entry inhibition, cell reporter; Potency, µM (highest dose often 37.8 µM), for the others: top-dose activity change, negative = inhibition, actives largely listed as inhibitors; hit rate 1.8% among 300,000; AID 540276; calls by dose curve; tested in HEK293 cells; also: potency is read from the fitted curve at half-maximal effect; % is scaled to controls: 0 for no effect and ±100 for the full control effect
Shiga inhibitor = inhibitors of Shiga toxin in Vero cells | Vero cells, Shiga toxin protein synthesis inhibition reporter | inhibition, % at 38.7 µM | hit rate 9.2% among 290,000; in the data active = inhibition mostly above about 28%, no sharp cut-off; inactive = mostly below about 43%; also: 0% is about no effect
Active calls of the source: *; i = inactive; ? = inconclusive; . = no result shown; [ ] = remark or other dose.

SMILES	CHX counter	VACV Venus inh	LASV entry inh	Vaccinia mCherry	Marburg entry inh	Shiga inhibitor
CCOC(=O)COc1ccccc1C1Nc2ccccc2C(=O)N1c1cccc(Cl)c1 (stereo unspecified)	36*	-15%	?	-10%	2%	66*
O=C(NC(=S)NC(c1ccccc1)c1ccncc1)c1ccccc1 (stereo unspecified)	-6	-15%	?	-2%	6.5µM*	-3
Cc1ccc(S(=O)(=O)N2CCOCC2)cc1C(=O)OCC(=O)N(Cc1ccccc1)C(C)C	.	-19%	-17%	0%	?	.
c1csc(-c2ccn[nH]2)c1	13*	-9%	.	-27%	.	72
CCCCCCN(CCCCCC)C(=O)Cc1c(-c2ccc(F)cc2)[nH]c2ccccc12	.	-25%	9.2µM*	-6%	9.2µM*	.
CCC(CC)C(=O)Nc1nnc(-c2cccs2)s1	21*	1%	5%	-11%	9%[46.1 µM]	57
CN1CCC(Oc2ccc(Sc3ccccc3)cc2)CC1	68*	-23%	?	?	?	63*
Cc1nn(Cc2noc(C(=O)NC(C)c3ccccc3)n2)c(C)c1Br (stereo unspecified)	.	-13%	4%[46.1 µM]	-20%	?	.
CSc1ccc(/C=N/NC(=O)c2ccc(O)cc2)cc1	46*	-14%	?	-22%	?	102*
COc1ccccc1N1CCN(CC(=O)Nc2ccc(-n3cnnn3)cc2)CC1	3	1%	.	-11%	-4%[46.1 µM]	-6
Nc1nc2c(c(=O)[nH]1)CN(Cc1ccccc1)CC2	.	-15%	.	-1%	.	.
CS(=O)(=O)c1ccc2nc(NC(=O)Nc3ccccc3F)sc2c1	61*	.	.	.	.	73*
NC(Cc1ccccc1)C(O)c1ccco1 (stereo unspecified)	4	.	.	.	.	21
Cc1ccsc1/C=N/NC(=O)c1ccc2nc[nH]c2c1	21*	-6%	3%	-3%	8%	32*
O=C(CS(=O)(=O)c1cccc2nsnc12)N1CCN(c2ccc(F)cc2)CC1	.	-14%	-1%[46.1 µM]	-20%	.	.
Cc1ccc(Nc2sc(C(=O)c3ccc(F)cc3)c(N)c2S(=O)(=O)c2ccc(C)cc2)cc1	.	-19%	1.1µM*	-23%	.	.
CCN1C(=O)NC(c2cccs2)C(C(=O)OC)=C1C (stereo unspecified)	.	.	.	.	1%[14.2 µM]	.
C/C=C(/C)C(=O)OC1CC(C)(C)C[C@H]2C3=CC[C@@H]4[C@@]5(C)CCC(O[C@@H]6O[C@@H](C(=O)O)[C@@H](O)C(O[C@@H]7OC[C@H](O)[C@@H](O)[C@@H]7O[C@@H]7OC(CO)C(O)[C@@H](O)[C@@H]7O)C6O[C@@H]6OC(CO)C(O)C(O)C6O)[C@@](C)(CO)[C@@H]5CC[C@]4(C)[C@]3(C)CC(O)[C@@]12CO (stereo partly specified)	.	13µM*	.	?	.	.
Cc1cccc(-c2c3c(=O)n(C)c(=O)n(C)c3c3c(C)nc4ccccc4n23)c1	.	-29%	18%[46.1 µM]	-3%	-4%[46.1 µM]	.
COCCN1C=C(C(=O)OC)C(c2cc(Br)c(OC)c(OC)c2)C(C(=O)OC)=C1	12	?	11µM*	.	-23%	17
Cc1ccc(C(=O)NCCCNC(=O)c2ccccn2)cc1	-4	17%	12%[46.1 µM]	0%	2%[46.1 µM]	-11
N#Cc1cc2c(nc1SCC(=O)N1CCCCC1)CCCC2	17*	-1%	-1%	-12%	30%[46.1 µM]	28
CCCC(=O)Nc1nc2ccc3nc(C)sc3c2s1	40*	-16%	16%	?	-18%	95*
CCOc1ccc2nc(N3CCCC(C(=O)NCc4ccccc4OC)C3)sc2c1 (stereo unspecified)	.	-7%	.	5%	5%[46.1 µM]	.
Cc1ccc(N2CC(NC(=O)c3ccco3)CC2=O)cc1C (stereo unspecified)	.	-10%[7.34 µM]	-18%[46.1 µM]	-10%[7.34 µM]	.	.
SMILES	CHX counter	VACV Venus inh	LASV entry inh	Vaccinia mCherry	Marburg entry inh	Shiga inhibitor
N/C(=N\OC(=O)Nc1ccccc1)c1ncc(C(F)(F)F)cc1Cl	20*	-25%	10%	.	?	53*
Cc1ccc(C(=O)c2nccn2C)cc1C	42*	10%	5%[46.1 µM]	-12%	?	46
O=C(c1ccco1)N1CCN(c2ccc(Cl)cc2)CC1	37*	.	?	.	?	79*
COc1ccc(N2CCN(C(=O)C3Cc4ccccc4CN3C(=O)c3ccccc3)CC2)cc1 (stereo unspecified)	61*	-4%	17%	-7%	7%[46.1 µM]	71*
Cc1cc2oc(=O)cc(CN3CCCCC3)c2cc1C	6	.	.	.	.	21
Cc1nc2cc(NC(=O)c3ccc([N+](=O)[O-])s3)ccc2s1	34*	-22%	?	?	?	52*
CCOc1ccc(-n2ccc(=O)c(C(=O)O)n2)cc1	-1	-14%	22%[46.1 µM]	-21%	-14%[46.1 µM]	-10
S=c1nccc(-c2cccs2)[nH]1	2	-8%	20%	-6%	?	-5
CCC(CC)NC(=O)COC(=O)c1cc(SC)ccc1Cl	10	-2%	13%	-11%	15%[46.1 µM]	10
C=CCN=C1NN=C(c2cc(C)n(CCOC)c2C)CS1	31	-5%	?	-2%	?	21
Cc1cccc(Nc2n[nH]c(C)c2[N+](=O)[O-])c1	63*	-26%	?	-23%	13µM*	107*
O=[N+]([O-])c1ccc(N2CCN(c3ccc([N+](=O)[O-])cc3CO)CC2)c(CO)c1	-3	-6%	-15%[46.1 µM]	-7%	-21%[46.1 µM]	3
O=C(NCCCN1CCCC1=O)Nc1ccc(Cl)cc1Cl	16*	.	.	.	.	41
O=C(NCc1cccnc1)/C(=C/c1ccc(-c2cccc(Cl)c2)o1)S(=O)(=O)c1ccccc1	-9	-17%	12%	-10%	?	-27
CCCOc1ccc(C2C(=O)N(C3CCCCCC3)CC(=O)N2Cc2ccccc2OC)cc1OC (stereo unspecified)	.	-6%	-25%[46.1 µM]	-12%	.	.
O=C(NNC(=S)Nc1ccc(Cl)cc1)c1cccs1	38*	.	-11%	.	7%	100*
Cc1ccccc1Oc1nc2c(C)cccn2c(=O)c1/C=C(\C#N)C(=O)NC1CCS(=O)(=O)C1 (stereo unspecified)	-1	-9%	13µM*	i	?	9
CN(C)c1ccc(/C=C2\C(=O)/C(=C\c3ccc(N(C)C)cc3)c3ccccc32)cc1	.	-3%	.	i	.	.
COc1ccc(S(=O)(=O)Nc2cccc3c2O[C@H](CN(C)C)[C@@H](C)CN([C@H](C)CO)C3=O)cc1	.	14%	.	i	.	.
CC(=O)NCc1ccc(-c2nc3ccccc3s2)cc1	39*	.	?	.	?	58*
COc1ccc(O)c(-c2cc(-c3cccc(Br)c3)n[nH]2)c1	32*	?	?	-6%[1.46 µM]	?	29*
Cc1ccc(-c2noc(CN(C3CCCCC3)S(=O)(=O)c3ccc(F)cc3)n2)cc1	.	-16%	-4%[46.1 µM]	-8%	?	.
COC(=O)c1sc2ccccc2c1C(=O)OC	6	-2%	-19%[14.3 µM]	i	10%	-7
O=C(Nc1ccc2c(c1)nc1n2CCOC1)c1ccccc1	31*	.	?	.	-3%	94*
C[C@]1(C(=O)O)[C@@H]2CC[C@@H](O2)[C@@]1(C)C(=O)O	.	.	.	.	4.1µM*	.
O=C(NCCCNC(=O)c1ccco1)c1cccc(F)c1	3	0%	?	-11%	2%[46.1 µM]	-19
CS(=O)(=O)Nc1ccc(C(=O)Nc2ccc3ccccc3c2)cc1	35*	-8%	2%	-12%	18%	.
COc1cccc(NC(=O)CCc2nc(-c3ccccc3F)no2)c1	17*	-15%	16%	i	5%	13
